Counter-ions that a name gives are not always drawn. ± gives the uncertainty stated by the source.
System: Candida albicans SNY425 biofilm
Assay: biofilm OD600 with compound plus antifungal (OD600 (absorbance)); higher = more biofilm remaining
Details: assay detail: disruption of 24-h mature biofilm (compound + antifungal for a second 24 h)

| Compound | biofilm OD600 |
| --- | --- |
| CC(C)c1nc(CN(C)C(=O)N[C@H](C(=O)N[C@@H](Cc2ccccc2)C[C@H](O)[C@H](Cc2ccccc2)NC(=O)OCc2cncs2)C(C)C)cs1 [ritonavir] + OC(Cn1cncn1)(Cn1cncn1)c1ccc(F)cc1F [fluconazole] (first compound 12.5 µM) | 0.249 ± 0.0077 |
| CCC(C)[C@H](NS(=O)(=O)c1cccc2ccccc12)C(=O)N[C@H](C=O)Cc1c[nH]c2ccccc12 (stereo not given in full) + CC[C@H](C)C[C@H](C)CCCCCCCCC(=O)N[C@H]1C[C@@H](O)[C@@H](NCCN)NC(=O)[C@@H]2[C@@H](O)CCN2C(=O)[C@H]([C@H](O)CCN)NC(=O)[C@H]([C@H](O)[C@@H](O)c2ccc(O)cc2)NC(=O)[C@@H]2C[C@@H](O)CN2C(=O)[C@H]([C@@H](C)O)NC1=O [caspofungin] (first compound 12.5 µM) | 0.253 ± 0.01 |
| N[C@H](C(=O)O)[C@@H]1CC(Cl)=NO1 [Acivicin] + OC(Cn1cncn1)(Cn1cncn1)c1ccc(F)cc1F [fluconazole] (first compound 4 µM) | 0.279 ± 0.0067 |
| C[C@]1(Cn2ccnn2)[C@H](C(=O)O)N2C(=O)C[C@H]2S1(=O)=O [Tazobactam] + C[C@@H]1[C@H](O)[C@@H](C)/C=C/C=C/C=C/C=C/C=C/C=C/C=C/[C@H](O[C@@H]2O[C@H](C)[C@@H](O)[C@H](N)[C@@H]2O)C[C@@H]2O[C@](O)(C[C@@H](O)C[C@@H](O)[C@H](O)CC[C@@H](O)C[C@@H](O)CC(=O)O[C@H]1C)C[C@H](O)[C@H]2C(=O)O [amphotericin B] (first compound 12.5 µM) | 0.308 ± 0.008 |
| CCC(C)[C@H](NS(=O)(=O)c1cccc2ccccc12)C(=O)N[C@H](C=O)Cc1c[nH]c2ccccc12 (stereo not given in full) + C[C@@H]1[C@H](O)[C@@H](C)/C=C/C=C/C=C/C=C/C=C/C=C/C=C/[C@H](O[C@@H]2O[C@H](C)[C@@H](O)[C@H](N)[C@@H]2O)C[C@@H]2O[C@](O)(C[C@@H](O)C[C@@H](O)[C@H](O)CC[C@@H](O)C[C@@H](O)CC(=O)O[C@H]1C)C[C@H](O)[C@H]2C(=O)O [amphotericin B] (first compound 12.5 µM) | 0.27 ± 0.0099 |
| NCCCC[C@H](N[C@@H](CCc1ccccc1)C(=O)O)C(=O)N1CCC[C@H]1C(=O)O [Lisinopril] + C[C@@H]1[C@H](O)[C@@H](C)/C=C/C=C/C=C/C=C/C=C/C=C/C=C/[C@H](O[C@@H]2O[C@H](C)[C@@H](O)[C@H](N)[C@@H]2O)C[C@@H]2O[C@](O)(C[C@@H](O)C[C@@H](O)[C@H](O)CC[C@@H](O)C[C@@H](O)CC(=O)O[C@H]1C)C[C@H](O)[C@H]2C(=O)O [amphotericin B] (first compound 12.5 µM) | 0.27 ± 0.012 |
| NC(N)=NCCC[C@H](NC(=O)[C@@H]1CCCN1C(=O)[C@H](N)Cc1ccccc1)C(=O)CCl + OC(Cn1cncn1)(Cn1cncn1)c1ccc(F)cc1F [fluconazole] (first compound 12.5 µM) | 0.269 ± 0.0072 |
| N=C(N)Nc1ccc(C(=O)Oc2ccc3cc(C(=N)N)ccc3c2)cc1 [Nafamostat mesylate] + CC[C@H](C)C[C@H](C)CCCCCCCCC(=O)N[C@H]1C[C@@H](O)[C@@H](NCCN)NC(=O)[C@@H]2[C@@H](O)CCN2C(=O)[C@H]([C@H](O)CCN)NC(=O)[C@H]([C@H](O)[C@@H](O)c2ccc(O)cc2)NC(=O)[C@@H]2C[C@@H](O)CN2C(=O)[C@H]([C@@H](C)O)NC1=O [caspofungin] (first compound 12.5 µM) | 0.25 ± 0.0081 |
| CC(C)c1nc(CN(C)C(=O)N[C@H](C(=O)N[C@@H](Cc2ccccc2)C[C@H](O)[C@H](Cc2ccccc2)NC(=O)OCc2cncs2)C(C)C)cs1 [ritonavir] + CC[C@H](C)C[C@H](C)CCCCCCCCC(=O)N[C@H]1C[C@@H](O)[C@@H](NCCN)NC(=O)[C@@H]2[C@@H](O)CCN2C(=O)[C@H]([C@H](O)CCN)NC(=O)[C@H]([C@H](O)[C@@H](O)c2ccc(O)cc2)NC(=O)[C@@H]2C[C@@H](O)CN2C(=O)[C@H]([C@@H](C)O)NC1=O [caspofungin] (first compound 12.5 µM) | 0.159 ± 0.0069 |
| Cc1ccc(S(=O)(=O)N[C@@H](Cc2ccccc2)C(=O)CCl)cc1 + CC[C@H](C)C[C@H](C)CCCCCCCCC(=O)N[C@H]1C[C@@H](O)[C@@H](NCCN)NC(=O)[C@@H]2[C@@H](O)CCN2C(=O)[C@H]([C@H](O)CCN)NC(=O)[C@H]([C@H](O)[C@@H](O)c2ccc(O)cc2)NC(=O)[C@@H]2C[C@@H](O)CN2C(=O)[C@H]([C@@H](C)O)NC1=O [caspofungin] (first compound 4 µM) | 0.251 ± 0.011 |

Reference: the supplement of paper PMC7261846
